PubChem BioAssay AID1508600 (Functional Genomics Laboratory (NCATS/FGL), 2020)
Out of some 53,000 sequences screened, about 3,700 (7%) were called active. Many of the other results were omitted from the sample, so actives are more common in it than they were. Unmarked numbers belong to inactive results.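 Rule for the calls: active = gene knockdowns whose robust z-score for IL-1 alpha signal is at least 2 or at most -2, so actives lie on both sides; inactive = the rest.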

Assay: Components of the Cytosolic LPS Sensing Pathway: Gene Identification via Genome-wide siRNA Screen
Conditions: RAW264.7 macrophages, IL-1a HTRF, actives lie on both sides, screened at 100 nM (by protocol), cells primed 5 h with Pam3CSK4 first
Text: Non-canonical inflammasome activation by cytosolic LPS is a critical component of the host response to Gram-negative bacterial infection, however we lack a comprehensive understanding of the cellular processes that control this pathway. Here we describe a genome-wide siRNA screen to identify genes regulating the mouse macrophage IL-1 alpha response to cytosolic LPS.
RAW264.7 cells were maintained in complete DMEM media, comprising DMEM with 4.5 g/L glucose, 10% FBS (Gemini Bio-Products, West Sacramento, CA), 2 mM Glutamine (Lonza) and 20 mM HEPES (Lonza), hereafter complete DMEM.
The RNAi screen was conducted in 384-well format using the Ambion Silencer Mouse Genome siRNA Library (#4391425), which consists of three unique, nonoverlapping, nonpooled siRNAs for each of 17,000 gene targets. siRNA reagents ([…]) were stamped into 384-well white flat-bottom microplates (Corning, 3570) using a Velocity11 VPrep liquid handling system (Agilent) integrated into a BioCel robotic platform (Agilent) in columns 1-22, leaving columns 23-24 empty for negative (Ambion, Negative control #1) and positive (mouse Casp4) controls, respectively. The median value of each plate's negative control column was used to normalize sample wells, and the positive control was used to assess transfection efficiency and assay performance.
Lipofectamine RNAiMAX Transfection Reagent ([…]; Invitrogen) was added in […] serum-free, antibiotic-free media to plate wells using a Thermo Scientific Matrix WellMate and Microplate Stacker. Plates were incubated for 45 min at room temperature to allow for the sufficient formation of siRNA-lipid complexes. Cells were seeded at a density of 1x10^4 cells per well in 20 microL media containing 20% (vol/vol) FBS without antibiotics. The final concentration of siRNA in each well was 100 nM. Cells were cultured for 48h at 37 degrees C in 5% CO2 before addition of […] of TLR ligand Pam3CSK4 for 5 hours. The medium was then removed, replaced with […] growth media and cell were transfected with […] of LipidA and TransIT-TKO (Mirus) for 24 hour. At the end of the LipidA treatment, […] of supernatant was transferred to a 384 Greiner Bio-one non-binding low volume plate and […] of IL-1a HTRF reagent (Cisbio, 62MIL1APEH) was added and incubated at room temperature overnight. The plates were read on an EnVision plate reader (PerkinElmer). Cell viability was measured by adding 20ul Cell Titer Glo to the original plate and running a luminescence read on the EnVision. The quantified IL-1a signal for each siRNA gene-targeted well was divided by the median of the negative control wells and multiplied by 100 to achieve a negative control normalized value for each well/siRNA. This normalized value was then used to generate a robust z-score by first taking the log of each value and then by subtracting the median and dividing by the […].

| Sequence | z-score |
| --- | --- |
| GGAAGGUUUGUUUUGUUUGTT against Slc24a3 | 0.0291 |
| GGCCCUUUGAGUCGUUCCUTT against Batf3 | 2.6 (active) |
| GGUAUGCUAACAGAACACGTT against Nr1h4 | 3.15 (active) |
| GGAGACACUGAAUGUGACATT against Ttyh1 | -2.03 (active) |
| CCACACCAUAACAACAUUCTT against Olfr800 | -2.05 (active) |
| GUUCCACCAGAUUUUCUAATT against Vmn1r28 | 2.6 (active) |
| GGUAUAUGUCACCAUACUCTT against Phxr2 | -1.99 |
| GGACAAGACUCUCAGUUCATT against Atpaf1 | 0.77 |
| GGAGAACAAGAUCCUGGAGTT against Ccdc39 | 1.73 |
| GGUCCAAGAGGAAAGACAATT against Adarb2 | 0.67 |
| GCUUCAGUGGCUACUCUUGTT against H2-M2 | 0.63 |
| GGAAGUGAAGACCUUCUUCTT against St3gal4 | -0.898 |
| CCACCUUGGUCUAAUUUCUTT against Slitrk4 | -2.06 (active) |
| GCAGGAGGAUUAGUAAAUUTT against Ier2 | 0.966 |
| CGAGAAGAUAUUUAAAGAGTT against Myo10 | -0.045 |
| GGAUAUUUGGAGGACAACCTT against C1s1 | 0.0678 |
| GGAUAUGCUGAGGUGGUGGTT against Cpsf7 | -1.07 |
| GGAAGAAUGUGAUGACUCATT against Zfp11 | -0.471 |
| GCAUAGAAACCAUGCACAUTT against Acot2 | 3.28 (active) |
| GCCAUCGCUAACUUACGGATT against Gdpd5 | -1.81 |
| GUUUCAGUGCAGCCAUUACTT against Olfr518 | -0.747 |
| CGCACAGAGAAUAAGGGAATT against Tcta | 0.843 |
| GGACAUCAGUUGUCCUAGCTT against Ano6 | -0.285 |
| GGAGGUAACGCAUGUUACATT against 4930483J18Rik | 0.393 |
| GCUUUAUUAACCCAUCAAATT against Wdr78 | -0.136 |
| GGUCAACAAGCAUGCAUUUTT against Wars | -1.65 |
| GGGAGGAAAUGAAUGAAUUTT against Gypc | 0.686 |

| Sequence | z-score |
| --- | --- |
| GGAUGAUUCUGGGUUACAGTT against Pwwp3a | -2.26 (active) |
| CCAUGUUAGAACUGGGACUTT against Tafa2 | 2.44 (active) |
| GGCUGGCAAACUCAAAAAATT against Zfp385c | -0.813 |
| GGCUGUACCAAUCUGACACTT against Pvalb | 0.318 |
| GGACAAGGAGUAUUAUGUGTT against Nrxn3 | -0.372 |
| GAGGAAGACACUUUUCCUGTT against Atp23 | 0.765 |
| GGCCAACACUAACACAGACTT against Tmem268 | -0.357 |
| GGAUGUCAACAUUCGAGAUTT against Tmem231 | 0.993 |
| GGAAACCCAAUAUCAAACUTT against Rnf138 | 0.252 |
| GGUGUCUUUGCUCUUAAUUTT against Sike1 | 0.277 |
| GGAGAUGAAGUUAAAGCGATT against Slc26a6 | 0.619 |
| GGGUGAGACUUUUAUUAUUTT against Epdr1 | -0.468 |
| GGCUUUAAGAUCACACAAATT against Snrpa | 2.09 (active) |
| GGAGACAUGGCAUCCAAAUTT against Cnr1 | 3.14 (active) |
| GCACGAGGAUUCAGAUAUCTT against Gusb | -0.449 |
| GCGAACUCGGGAAACAACUTT against Rnf4 | -0.0525 |
| GCUUUCAUUAAGUCAGAUCTT against Flvcr2 | 1.16 |
| CCAGAAUGUAAAACAACCGTT against Zfp365 | 0.588 |
| GGAAAUGAUCUCUUUUGGATT against Bbs2 | -0.734 |
| GGUGCAUUAUAAGAAUCGCTT against Fhl1 | 0.144 |
| GGACGGGAUUGAGCCUAUGTT against Eif4e | 1.65 |
| GCCAAAAGUCGAGCACCUCTT against Lrrc8d | 0.43 |
| GGUGAAGCAAAACGGAGGATT against H2-M10.1 | 0.512 |
| CCUCGUAUUAGAUGAUGCATT against Snrpe | -2.79 (active) |
| CGUGGAUGAUACCAAAAUGTT against Igsf21 | -0.73 |
| GGUGACCAAGCAGAUAACATT against Prcc | -1.19 |
| GCACAACAUCCCAGAUAAATT against Ankrd55 | 0.338 |
